Source: PubChem BioAssay (Tox21)
A number with no mark means an inactive call. Activity calls are given as the source filed them. The call rests on the fitted dose curve; in most records, active means well fitted curve in the direction sought with a large enough effect in the repeat runs; inconclusive means weak or mixed curves; inactive means flat fitted curve, though single readings scatter.

test: qHTS assay to test for compound auto fluorescence at 535 nm (green) in HepG2 cells (AID 720675); conditions: green autofluorescence 485/535 nm, 1 h; series mostly up to 91.3 µM; fluorescence, % of fluorescein control: at the top concentration
Text: National Center for Advancing Translational Sciences [NCATS]
NIH Chemical Genomics Center [NCGC]
U.S. Environmental Protection Agency [EPA]
National Institutes of Environmental Health Sciences [NIEHS]
National Toxicology Program [NTP]
U.S. Food and Drug Administration [FDA]
Compound auto fluorescence often interferes with screening of the compound library against various biological targets and signaling pathways. Some of these compounds may have fluorophoric properties. Such properties may interfere with the assay outputs resulting in false positives and/or negatives. To decrease such complications and ensure the compound activities are relevant in terms of biological response, the Tox21 10K compound library was screened for auto fluorescence.
From the fluorophores used as reporter signals in our screening assays, the auto fluorescence equivalencies of compounds against three fluorophores have been evaluated: Triamterene, Fluorescein and Rose Bengal sodium for blue, green and red fluorescence, respectively. The fluorescence intensities were measured using Excitation/Emission wavelengths at 405/460nm, 485/535nm and 540/590nm for blue, green and red labels, respectively. This assay includes the green fluorescence data.
Tox21 Assay Protocol Summary:
2,000 HepG2 cells in 5 uL of culture medium (MEM containing 10% FBS) per well were dispensed into black wall/clear bottom 1536-well plates using a Multidrop Combi Dispenser (ThermoFisher Scientific, Waltham, MA). The assay plates were incubated overnight at 37 C to allow cell attachment to the well bottom, followed by the transfer of 23 nL compound or DMSO vehicle by a pintool work station (Kalypsys , San Diego, CA). After the assay plates were incubated for 1 hr at 37 C and 5% CO2, fluorescence intensities in the assay plates were measured by an Envision (PerkinElmer, Shelton, CT) plate reader using three labels for measuring blue, green and red fluorescence at […] 460, 535 and 590 nm respectively.
On the % scale 0 is the no-effect control and ±100 the full control effect.

Structure (SMILES)	fluorescence, % of fluorescein control	Potency
ClSC(Cl)(Cl)Cl	0.0165%	
CCCCC/C=C\C/C=C\C/C=C\C/C=C\CCCC(=O)NCC(=O)O	0.165% [at 3.72 µM]	
Cc1ccn2nc(S(=O)(=O)Nc3c(F)cccc3F)nc2n1	-0.0609%	
CN(C)CCc1c[nH]c2ccccc12	-0.052% [at 95.7 µM]	
CCCCc1ccccc1	-0.111%	
CN	-0.0142% [at 95.7 µM]	
Cc1ccc2cc3c(ccc4ccccc43)c3c2c1CC3	0.141% [at 46 µM]	
CCC1(CC)C(=O)N=C(O)NC1=O	0.0301%	
Nc1ccc(N=Nc2ccccc2)cc1	-0.243%	
O=P(Cl)(Cl)Cl	-0.029% [at 95.7 µM]	
Nc1cc(Cl)ccc1Cl	0.101%	
CCCCCON=O	0.0089%	
CC(=O)[O-].CC(=O)[O-].[Co+2]	0.0822%	
NC1CCC(CC2CCC(N)CC2)CC1 (stereo not given)	-0.145%	
COP(=O)(OC)Oc1ccc([N+](=O)[O-])cc1	0.0381%	
CCCC[N+]1(C)CCCC1 (tested in a mixture with another compound)	-0.112% [at 95.7 µM]	
O=[N+]([O-])c1ccc(CCl)cc1	-0.008%	
CCCCON=O	-0.0174% [at 95.7 µM]	
CC[C@H](C)[C@H]1O[C@]2(C=C[C@@H]1C)C[C@@H]1C[C@@H](C/C=C(\C)[C@@H](O[C@H]3C[C@H](OC)[C@@H](O[C@H]4C[C@H](OC)[C@@H](NC)[C@H](C)O4)[C@H](C)O3)[C@@H](C)/C=C/C=C3\CO[C@@H]4[C@H](O)C(C)=C[C@@H](C(=O)O1)[C@]34O)O2	0.244%	
Brc1ccc(Oc2ccc(Br)cc2Br)c(Br)c1	0.003%	

Structure (SMILES)	fluorescence, % of fluorescein control	Potency
O=C(NC(=O)c1ccccc1Cl)Nc1ccc(OC(F)(F)F)cc1	0.0037%	
CN1CCc2cc3c(cc2C1O)OCO3 (stereo not given)	0.0034%	
CCC[CH2][Sn]([CH2]CCC)([O]C(C)=O)[O]C(C)=O	0.101%	
c1ccc(Nc2ccc(Nc3ccccc3)cc2)cc1	-0.0634%	
CC(C)(C)c1ccc(OP(=O)(Oc2ccccc2)Oc2ccccc2)cc1	-0.0039%	
[O]=[Cr][O][Cr]=[O]	0.0698% [at 95.7 µM]	
C=Cc1cccc(CCl)c1	-0.009% [at 203 µM]	
N#Cc1c2ccccc2cc2ccccc12	0.142%	
c1csc(-c2ccc(-c3cccs3)s2)c1	-0.198%	
CCN(CC)CCN1C(=O)CN=C(c2ccccc2F)c2cc(Cl)ccc21	0.005% [at 46 µM]	
[Cl-].[Cl-].[Cl-].[Yb+3]	0.0215%	
CC(Cc1ccc2c(c1)OCO2)NO (stereo not given)	-0.046% [at 95.7 µM]	
CNC(C)(C)Cc1ccccc1	-0.216% [at 18.6 µM]	
CC(=O)[O-].CC(=O)[O-].CC(=O)[O-].[Cr+3]	0.0598%	
O=S1(=O)OCC2C(CO1)C1(Cl)C(Cl)=C(Cl)C2(Cl)C1(Cl)Cl (stereo not given)	0.0487%	
C[N+]1(C)[C@@H]2CC[C@H]1CC(OC(=O)C(CO)c1ccccc1)C2 (stereo not given in full)		inactive
C#CCO	0.0153%	
CC1(C)C(C=C(Cl)Cl)C1C(=O)OC(C#N)c1ccc(F)c(Oc2ccccc2)c1 (stereo not given)	-0.299%	
CNC(=O)Oc1cc(C)cc(C(C)C)c1	-0.143%	
O=C1C(Cl)=C(Cl)C(=O)C(Cl)=C1Cl		inactive
